The text below walks through data of PubChem BioAssay (NCI).

The structures appear in SMILES notation. The panel holds about 83,000 compounds, 20% with a hit somewhere; the sample as a whole holds those more often.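 96-well plates, one dose, 48 hours. Percent growth reported; active if below 10.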 A number with no mark means an inactive call. Active and inactive are the calls of the source.

Common to all, as to assay: NCI-60 one-dose screen, 48 h (100 = growth as untreated, 0 = no growth, -100 = all killed)
Assay [1] has as its system SK-MEL-2 melanoma. The note with it: 10 µM unless noted.
Assay [2] concerns EKVX NSCLC. The note with it: 10 µM unless noted.
Assay [3] has as its system SN12C renal. The note with it: 10 µM unless noted.
For assay [4], the system named is UO-31 renal. The note with it: 10 µM unless noted.
The subject of assay [5] is TK-10 renal. The note with it: 10 µM unless noted.
The test system of assay [6] is ACHN renal. The note with it: 10 µM unless noted.
In assay [7] the test system is CAKI-1 renal. The note with it: 10 µM unless noted.
The test system of assay [8] is A498 renal. The note with it: 10 µM unless noted.
The subject of assay [9] is MOLT-4 leukemia. The note with it: 10 µM unless noted.
Assay [10] deals with SR leukemia. The note with it: 10 µM unless noted.
Assay [11] relates to RPMI-8226 leukemia. The note with it: 10 µM unless noted.
Assay [12] has as its system OVCAR-8 ovarian. The note with it: 10 µM unless noted.
The test system of assay [13] is OVCAR-5 ovarian. The note with it: 10 µM unless noted.
For assay [14], the system named is OVCAR-4 ovarian. The note with it: 10 µM unless noted.
For assay [15], the system named is SK-OV-3 ovarian. The note with it: 10 µM unless noted.
The subject of assay [16] is IGROV1 ovarian. The note with it: 10 µM unless noted.
For assay [17], the system named is OVCAR-3 ovarian. The note with it: 10 µM unless noted.
Assay [18] deals with HS 578T breast. The note with it: 10 µM.
Assay [19] deals with NCI/ADR-RES ovarian. The note with it: 10 µM unless noted.
For assay [20], the system named is CCRF-CEM leukemia. The note with it: 10 µM unless noted.

With `COc1cc(OC)cc(-c2n/c(=C\c3c(O)[nH]c4ccc(Cl)cc34)cc3c2=Nc2ccccc2-3)c1`, the growth in [1] is 100%; in assay [2], 91.9%; in [3], 93.5%; in [4], 66.4%; in assay [5], 116%; in assay [6], 81.3%. Moreover, the growth was 82.1% in assay [7]; 94.2% in assay [8]; 30.5% in [9]; 23.5% in assay [10]; 71.2% in assay [11]; 54.5% in [12]. Also, the growth is 114% in [13]; 16.1% in [14]; 114% in assay [15]; -21.3% (active) in assay [16]; 69.7% in [17]; 90.4% in assay [18]. In assay [19], the growth is 81.6%.
Take `C#CC[C@@H]1C[C@]2(C)[C@H]3CC[C@@H]4[C@H]5C(C(=C)C)CC[C@]5(C(=O)NCCCCN)CC[C@@]4(C)[C@]3(C)CC[C@H]2C(C)(C)[C@H]1OC(C)=O` (stereo not given in full): the growth was 61% in [1]; 90.1% in assay [2]; -82.9% (active) in [3]; -97.1% (active) in assay [4]; -92.9% (active) in assay [5]; -98.3% (active) in assay [6]. Also, the growth in assay [8] was 108%; in [20] it was -11% (active); in assay [9] it was -21.3% (active); in [10], -7.19% (active); in assay [11], -39.1% (active); in [12], -47.5% (active). Besides, the growth in assay [13] was -87.3% (active); in assay [14], -61.8% (active); in [15], 111%; in [16] it was -59% (active); in assay [17], -87.3% (active); in assay [18], -26.2% (active). Moreover, the growth in assay [19] was -53.4% (active).
As for `CCCCCCCCCC1=NC(C)(C)CN1C(C)(C)CO`, the growth in assay [1] is 124%; in assay [2], 90.8%; in [3], 83.6%; in assay [4] it was 56.8%; in assay [5], 97.7%; in [6] it was 93.6%. Besides, the growth in assay [7] was 75%; in [8], 93%; in assay [20], 82.4%; in assay [9], 15.9%; in [11], 81%; in [12], 102%. The growth was 88.3% in [13]; 117% in [14]; 72.1% in assay [16]; 86.1% in assay [17]; 100% in [18]; 95.7% in [19].
On to `COc1ccc(Sc2[nH]c(C=O)c3ccccc23)cc1`, for which the growth in assay [1] was 69%; in assay [2], 33.2%; in assay [3] it was 89%; in assay [4], 57.7%; in assay [5] it was 34.1%; in assay [6], 87.1%. The growth was 33.1% in [8]; 0.79% (active) in [20]; 41.9% in assay [9]; 16.6% in assay [10]; -17.3% (active) in assay [11]; 69.3% in [12]. The growth was 28.5% in assay [13]; 60.3% in assay [14]; 47.7% in assay [15]; 73.1% in assay [16]; 65.7% in assay [17]; 54.4% in [18]. In addition, in assay [19], the growth was 46.8%.
As for `O=C1C2=C(C(=O)c3c(O)ccc(O)c31)N(c1ccc(N3CCOCC3)nc1)Cc1ccccc1O2`, the growth in [1] is -42.1% (active); in assay [2], -9.79% (active); in assay [3], -85.2% (active); in [4] it was -100% (active); in assay [5] it was -98.7% (active); in [6], -100% (active). Moreover, the growth is -50.1% (active) in assay [8]; -10.1% (active) in assay [20]; -24.4% (active) in [9]; -20.6% (active) in [11]; -10.6% (active) in [12]; -45.2% (active) in assay [13]. Besides, the growth was -97.8% (active) in assay [14]; 15.2% in assay [15]; -70.5% (active) in assay [16]; -97.3% (active) in assay [17]; 27.5% in assay [18]; 5.43% (active) in [19].
Take `O=C(Nc1ccc2ncnc(Nc3ccc(F)c(Cl)c3)c2c1)c1cccs1`: the growth in assay [1] was 90.7%; in assay [2], 44.5%; in assay [3], 45.6%; in [4], 27.8%; in assay [5], 32.3%; in [6] it was 2.83% (active). Also, the growth is 46% in assay [8]; 76.9% in assay [20]; 71.9% in assay [9]; 11.3% in assay [10]; 53% in assay [11]; 66.2% in assay [12]. For the same molecule, the growth in [13] was 76.1%; in assay [14], 47.1%; in assay [15], 54%; in assay [16], 38.7%; in assay [19] it was 60.7%.
Consider `CCCC(CCC)NCC(O)c1cc(-c2ccc(C(F)(F)F)cc2)nc(C(F)(F)F)c1` (stereo not given), for which the growth in assay [1] was -66.1% (active); in assay [2], -9.08% (active); in assay [3], -78.5% (active); in assay [4], -44.9% (active); in assay [5], -63.8% (active); in assay [6], -60.1% (active). Further, the growth is -31% (active) in assay [8]; -7.92% (active) in assay [20]; -30.6% (active) in [9]; -61.4% (active) in [10]; -37.7% (active) in assay [11]; -62.8% (active) in [12]. In addition, the growth in assay [13] is -37.9% (active); in [15] it was 52.3%; in [16] it was -22.9% (active); in assay [17] it was -83.1% (active); in [18], -45.5% (active); in assay [19], -53.9% (active).
Regarding `Cn1c(=O)c2c3c(oc2c2ccccc21)C(=O)c1ccccc1C3=O`, the growth is 92.6% in [1]; 70.7% in assay [2]; 81.8% in [3]; 54.8% in [4]; 94.5% in assay [5]; 75.5% in [6]. Besides, the growth in [8] was 93.3%; in assay [20], 19.1%; in assay [9], 2.39% (active); in assay [11] it was 51.1%; in assay [12] it was 85.3%; in assay [13], 120%. Further, the growth was 4.38% (active) in assay [14]; 68.7% in assay [16]; 21.6% in [17]; 93.2% in assay [18]; 76.9% in [19].
